# Results: PubChem BioAssay (EPA / NIEHS)
# Values joined by “and” are separate entries in the source; they are usually repeats but may differ in a detail not shown here. Equal entries are not always repeated. Results filed as inconclusive are left out. Where a structure was tested more than once in an assay, its records may differ in their call. Active and inactive are the calls of the source. How the source made its calls, unless noted: active means hit-call score of the fitted dose curve at least 0.9, where 1 is the maximum; inactive means score below 0.9.
# Read-out: Interleukin-8 (IL8), CXCL8 (gene 3576)
# Test: BSK_3C_IL8: BioMAP Diversity Plus: 3C Assay for Interleukin-8 (IL8) Biomarker Activity (AID 2283020)
# Settings: primary human endothelial cells (HUVEC); actives raise or lower the signal
# How it was run: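 Human vascular endothelial cells (umbilical vein) in the 3C system; IL-8 level detected by ELISA at 24 h post-dose, with DMSO as baseline.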
Structure (SMILES),outcome,AC50
O=S(=O)(O)C(F)(F)C(F)(F)C(F)(F)C(F)(F)C(F)(F)C(F)(F)C(F)(F)F,inactive,
FC(F)(F)C(F)(F)C(F)(F)C(F)(F)CCI,inactive,
O=C(O)C(F)(F)C(F)(F)C(F)(F)C(F)(F)C(F)(F)C(F)(F)C(F)(F)C(F)(F)Cl,inactive,45.1 µM (active)
FC(F)(F)C(F)(F)C(F)(F)CI,inactive,
O=C(O)C(F)(F)C(F)(F)F,inactive,
CCc1c(Br)c(Br)c(Br)c(Br)c1Br,inactive,
O=C(O)C(F)(OC(F)(F)C(F)(OC(F)(F)C(F)(F)C(F)(F)F)C(F)(F)F)C(F)(F)F (stereo unspecified),inactive,
Oc1ccc(Nc2ccccc2)cc1,,0.0694 µM (active)

# Read-out: Monokine induced gamma interferon (MIG), CXCL9 (gene 4283)
# Test: BSK_3C_MIG: BioMAP Diversity Plus: 3C Assay for Monokine induced gamma interferon (MIG) Biomarker Activity (AID 2283021);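 on AC50: MIG protein level measured by immunoassay in the treated endothelial cultures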
# Settings: primary human endothelial cells (HUVEC); actives raise or lower the signal
# How it was run: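 After 24 h of treatment, human umbilical vein endothelial cultures (3C system) had their MIG biomarker level determined by ELISA, with DMSO serving as negative control.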
Structure (SMILES),outcome,AC50
O=C(O)C(F)(F)C(F)(F)C(F)(F)C(F)(F)C(F)(F)C(F)(F)C(F)(F)C(F)(F)C(F)(F)C(F)(F)C(F)(F)C(F)(F)F,inactive,
O=S(=O)(O)C(F)(F)C(F)(F)C(F)(F)C(F)(F)C(F)(F)C(F)(F)C(F)(F)F,inactive,
FC(F)(F)C(F)(F)C(F)(F)C(F)(F)CCI,inactive,
O=C(O)C(F)(F)C(F)(F)C(F)(F)C(F)(F)C(F)(F)C(F)(F)C(F)(F)C(F)(F)Cl,inactive,55.1 µM (active)
Cc1ccc(S(=O)(=O)OCC(F)(F)C(F)(F)C(F)(F)C(F)(F)C(F)(F)C(F)F)cc1,inactive,
FC(F)(F)C(F)(F)C(F)(F)CI,inactive,
O=C(O)C(F)(F)C(F)(F)C(F)(F)C(F)(F)F,inactive,
Nc1ccc([N+](=O)[O-])cc1O,inactive,
FC(F)(F)C(F)(F)C(F)(F)C(F)(F)C(F)(F)CCI,inactive,
O=C(O)C(F)(F)C(F)(F)C(F)(F)C(F)(F)C(F)(F)C(F)(F)C(F)(F)C(F)(F)C(F)(F)C(F)(F)C(F)(F)C(F)(F)C(F)(F)F,inactive,
CCCCCCCCCCCCCCCC[N+](C)(C)Cc1ccccc1,,4.12 µM (active)
OCC(F)(F)C(F)(F)C(F)(F)F,inactive,
O=C(O)C(F)(F)C(F)(F)F,inactive,
CCc1c(Br)c(Br)c(Br)c(Br)c1Br,inactive,
O=C(O)C(F)(OC(F)(F)C(F)(OC(F)(F)C(F)(F)C(F)(F)F)C(F)(F)F)C(F)(F)F (stereo unspecified),inactive,
Oc1ccc(Nc2ccccc2)cc1,inactive,
C=CC(F)(F)C(F)(F)C(F)(F)C(F)(F)C(F)(F)C(F)(F)C(F)(F)C(F)(F)C=C,inactive,
FC(F)(F)C(F)(F)C(F)(F)C(F)(F)C(F)(F)C(F)(F)C(F)(F)C(F)(F)F,inactive,
N=C(N)C(F)(F)C(F)(F)C(F)(F)C(F)(F)C(F)(F)C(F)(F)C(F)(F)F,inactive,
FC(F)(F)C(F)(F)C(F)(F)C(F)(F)C(F)(F)C(F)(F)CC1CO1 (stereo unspecified),inactive,

# Molecular target: human Vitamin D Receptor (VDR), VDR (gene 7421) (UniProt P11473)
# Sequence (P11473 whole entry, looked up): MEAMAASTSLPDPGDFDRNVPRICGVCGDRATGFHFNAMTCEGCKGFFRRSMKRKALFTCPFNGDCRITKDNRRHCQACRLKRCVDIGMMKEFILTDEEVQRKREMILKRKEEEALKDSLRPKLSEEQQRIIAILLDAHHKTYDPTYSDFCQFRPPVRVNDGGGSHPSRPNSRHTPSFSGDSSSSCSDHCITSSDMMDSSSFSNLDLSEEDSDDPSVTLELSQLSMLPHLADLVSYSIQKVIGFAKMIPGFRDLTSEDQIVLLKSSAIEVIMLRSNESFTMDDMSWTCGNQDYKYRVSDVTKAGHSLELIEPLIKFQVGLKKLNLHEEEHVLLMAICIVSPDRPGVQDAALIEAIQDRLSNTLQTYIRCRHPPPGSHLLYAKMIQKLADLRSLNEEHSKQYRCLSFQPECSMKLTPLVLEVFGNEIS
# Test: ATG_VDR_TRANS: Attagene TRANS-FACTORIAL HepG2 Assay for human Vitamin D Receptor (VDR) (AID 2283022; active means hit-call score of the fitted dose curve at least 0.9, where 1 is the maximum)
# Settings: not given
# How it was run: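 HepG2 cells were transiently transfected with GAL4-UAS reporter units and a chimeric VDR-Gal4 construct, then dosed for 24 hours. Reporter mRNA was quantified by RT-PCR, fluorescent labeling, HpaI digestion and capillary electrophoresis; gain of signal analysed vs DMSO.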
row,Structure (SMILES),outcome
1,O=C(O)C(F)(F)C(F)(F)C(F)(F)C(F)(F)C(F)(F)C(F)(F)C(F)(F)C(F)(F)C(F)(F)C(F)(F)C(F)(F)C(F)(F)F,inactive
2,CC(C)(C)c1ccc(OC2CCCCC2O)cc1 (stereo unspecified),inactive
3,FC(F)(F)C(F)(F)C(F)(F)C(F)(F)CCI,inactive
4,O=C(O)C(F)(F)C(F)(F)C(F)(F)C(F)(F)C(F)(F)C(F)(F)C(F)(F)C(F)(F)Cl,inactive
5,C1COCCN1,inactive
6,Cc1ccc(S(=O)(=O)OCC(F)(F)C(F)(F)C(F)(F)C(F)(F)C(F)(F)C(F)F)cc1,inactive
7,FC(F)(F)C(F)(F)C(F)(F)CI,inactive
8,O=C(O)C(F)(F)C(F)(F)C(F)(F)C(F)(F)F,inactive
9,Nc1ccc([N+](=O)[O-])cc1O,inactive
10,FC(F)(F)C(F)(F)C(F)(F)C(F)(F)C(F)(F)CCI,inactive
11,CCCCCCCCCCCCCCCC[N+](C)(C)Cc1ccccc1,inactive
12,Nc1cc(Cl)c(N)c(Cl)c1,inactive
13,O=C(O)C(F)(F)C(F)(F)F,inactive
14,CCCCCC=O,inactive
15,CCc1c(Br)c(Br)c(Br)c(Br)c1Br,inactive
16,O=C(O)C(F)(OC(F)(F)C(F)(OC(F)(F)C(F)(F)C(F)(F)F)C(F)(F)F)C(F)(F)F (stereo unspecified),inactive
17,Oc1ccc(Nc2ccccc2)cc1,inactive
18,FC(F)(F)C(F)(F)C(F)(F)C(F)(F)C(F)(F)C(F)(F)C(F)(F)C(F)(F)F,inactive
19,N=C(N)C(F)(F)C(F)(F)C(F)(F)C(F)(F)C(F)(F)C(F)(F)C(F)(F)F,inactive
20,C(=C(c1ccccc1)c1ccccc1)c1ccccc1,inactive

# Read-out: not listed separately
# Test: BSK_3C_SRB: Viability Assessment in the BioMAP Diversity Plus: 3C Assay (AID 2283023);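 further: cells read 24 h after compound dosing; fitted both ways against DMSO so a hit may be signal rise or drop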
# Settings: primary human endothelial cells (HUVEC)
# How it was run: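 Human umbilical vein endothelial cells in the 3C system, treated 24 h. Total protein measured by 0.1% sulforhodamine B staining after 10% TCA fixation, read at 560 nm; bidirectional fit versus DMSO.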
Structure (SMILES),outcome,AC50
O=C(O)C(F)(F)C(F)(F)C(F)(F)C(F)(F)C(F)(F)C(F)(F)C(F)(F)C(F)(F)C(F)(F)C(F)(F)C(F)(F)C(F)(F)F,inactive,
O=S(=O)(O)C(F)(F)C(F)(F)C(F)(F)C(F)(F)C(F)(F)C(F)(F)C(F)(F)F,inactive,
FC(F)(F)C(F)(F)C(F)(F)C(F)(F)CCI,inactive,
O=C(O)C(F)(F)C(F)(F)C(F)(F)C(F)(F)C(F)(F)C(F)(F)C(F)(F)C(F)(F)Cl,,52.5 µM (active) and 45.1 µM (active)
Cc1ccc(S(=O)(=O)OCC(F)(F)C(F)(F)C(F)(F)C(F)(F)C(F)(F)C(F)F)cc1,,45.5 µM (active) and 38.1 µM (active)
FC(F)(F)C(F)(F)C(F)(F)CI,inactive,
O=C(O)C(F)(F)C(F)(F)C(F)(F)C(F)(F)F,inactive,
Nc1ccc([N+](=O)[O-])cc1O,inactive,
FC(F)(F)C(F)(F)C(F)(F)C(F)(F)C(F)(F)CCI,inactive,
O=C(O)C(F)(F)C(F)(F)C(F)(F)C(F)(F)C(F)(F)C(F)(F)C(F)(F)C(F)(F)C(F)(F)C(F)(F)C(F)(F)C(F)(F)C(F)(F)F,inactive,
CCCCCCCCCCCCCCCC[N+](C)(C)Cc1ccccc1,inactive,
OCC(F)(F)C(F)(F)C(F)(F)F,inactive,
O=C(O)C(F)(F)C(F)(F)F,inactive,
CCc1c(Br)c(Br)c(Br)c(Br)c1Br,inactive,
O=C(O)C(F)(OC(F)(F)C(F)(OC(F)(F)C(F)(F)C(F)(F)F)C(F)(F)F)C(F)(F)F (stereo unspecified),inactive,
Oc1ccc(Nc2ccccc2)cc1,inactive,
C=CC(F)(F)C(F)(F)C(F)(F)C(F)(F)C(F)(F)C(F)(F)C(F)(F)C(F)(F)C=C,inactive,
FC(F)(F)C(F)(F)C(F)(F)C(F)(F)C(F)(F)C(F)(F)C(F)(F)C(F)(F)F,inactive,
N=C(N)C(F)(F)C(F)(F)C(F)(F)C(F)(F)C(F)(F)C(F)(F)C(F)(F)F,inactive,54.9 µM (active)
FC(F)(F)C(F)(F)C(F)(F)C(F)(F)C(F)(F)C(F)(F)CC1CO1 (stereo unspecified),inactive,
